# Screening data deposited in PubChem BioAssay by National Center for Advancing Translational Sciences (NCATS).
# Sm TGR inh – inhibitors of Schistosoma mansoni thioredoxin glutathione reductase. Q962Y6. purified TGR, DTNB reduction, TNB absorbance 405 nm. Potency, µM (titrated, usually from 114 µM), most hits filed as inhibitors. actives 3% (n = 360,000). AID 485364; further: nearly all actives have a fitted effect of over 60% in size
#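 First, TGR (20 nM dispensed) and NADPH were mixed with compound. Second, a 15 min room-temperature incubation followed. Third, further NADPH and then DTNB were added to start the reaction. Finally, TNB absorbance was monitored kinetically.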
# Pf growth 48h – P. falciparum growth inhibition at 48 hours (one generation). P. falciparum luciferase growth in erythrocytes, 48 h. Potency, µM (titrated, usually from 28.7 µM), hits mostly inhibitors. actives 5.9% (n = 310,000). AID 504832
#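 Parasite viability was followed by luminescence of a genomically integrated firefly luciferase. Cultures held 0.1% parasitemia at 2% hematocrit (final), incubated under 5% CO2 at 37 C.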
# HCV inhibitor – inhibitors of hepatitis C virus infection. AID 651820. Potency, µM (top dose mostly 41.8 µM), hits mostly inhibitors. Huh7.5.1 HCVcc-Cre infection, luciferase reporter, 44 h. actives 3.4% (n = 340,000)
#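 Infectious HCV cell culture screen: compound-treated cells (1,000/well, pre-plated 4 h) are infected with HCVcc-Cre at roughly 0.5 moi and grown 44 h. Infection is quantified by luciferase signal after 15 min substrate incubation at room temperature.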
# Pf growth 96h – P. falciparum growth inhibition at 96 hours. P. falciparum luciferase reporter growth, 96 h. Potency, µM (titrated, usually from 28.7 µM), usual class: inhibitors. actives 6.9% (n = 320,000)
#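 Infected RBCs, 2% Hct / 0.05% parasitemia final; luciferase-reporter P. falciparum; cpd 96 h, 37 C, 5% CO2; luciferase detection reagent; luminescence.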
# SARS PLpro yeast – inhibitors of SARS-CoV papain-like protease in yeast; S. cerevisiae expressing SARS-CoV PLpro, growth rescue; AID 485353; actives 0.19% (n = 330,000); Potency, µM (series often up to 32.9 µM), hits mostly activators; calls by dose curve; further: nearly all actives have a fitted effect of over 55% in size
# HCMV antiviral – blocks human cytomegalovirus replication; HFF cells, HCMV-luciferase reporter, 72 h; hits give low values; activity change, negative = inhibition, % at 57.5 µM; actives 4.5% (n = 410,000); in the data active means activity change below about -60%; inconclusive means no clear call, values can overlap the other calls; inactive means above about -39%
#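 Inhibition of viral replication was scored as loss of reporter luminescence in HFFs infected with HCMV-luciferase (MOI 1 PFU/cell) for 72 h; compounds tested at 2 doses, normalized to buffer and Salinomycin controls.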
# A number is an active result; 0 = inactive; ? = inconclusive; - = no result shown; ! = a repeat was not active. A selection: hits, their analogues and other compounds. The true share with any hit is near 15%. Unless noted, the call rests on the fitted dose curve; in most records, active means well fitted curve in the direction sought with a large enough effect; inconclusive means small, poorly fitted or top-dose-only effect, or another doubt; inactive means no such curve, though single readings can be large; an effect the other way counts as inactive or inconclusive.
SMILES,Sm TGR inh,Pf growth 48h,HCV inhibitor,Pf growth 96h,SARS PLpro yeast,HCMV antiviral
O=C1/C(=C/C=C/c2ccccc2)Oc2c1ccc(O)c2CN1CCN(CCO)CC1,39.8µM,?,0,?,0,0
O=C(CCN1C(=O)COc2ccccc21)N1CCN(c2ccccc2)CC1,0,0,0,0,0,0
CCOC(=O)N1CCN(C(=O)CSCC(=O)Nc2nc(-c3ccc(-c4ccccc4)cc3)cs2)CC1,0,?,5.62µM,10.4µM,0,-76.6
COc1ccccc1CNC(=O)c1ccc(N2CCOCC2)c([N+](=O)[O-])c1,0,0,?,?,0,0
CCCCN(CC)CCCNC(=O)c1cn(CC(C)C)c(=O)c2c1c1ccccc1n2C,32µM!,13µM,?,0,0,0
CC(=O)ON=C1C=CC(=C(C#N)c2ccccc2)C=C1,-,-,-,-,-,-101.2
CC(C)(C)n1nnnc1C(c1cc2ccccc2o1)N(CCC#N)Cc1ccccc1 (stereo not drawn),-,-,-,-,-,0
Cc1ccc(NC(=O)c2ccc(NCCCN3CCC(C)CC3)c([N+](=O)[O-])c2)cc1F,0,1.17µM,?,0,0,0
Oc1ccccc1C=NC1=NN(c2cccc(C(F)(F)F)c2)CC1,0,0,0,2.1µM,0,0
O=C1CN(C(=O)COC(=O)CCC(=O)c2ccc(F)cc2)c2ccccc2N1,-,-,0,-,0,0
C=CCOC(=O)C1=C(C)NC(=S)C(C#N)(CC=C)C1c1ccccc1Cl (stereo not drawn),0,1.5µM,0,1.5µM,0,0
CN1c2cc(Cl)ccc2-c2nc(SCC(=O)Nc3ccc(F)cc3F)ncc2S1(=O)=O,0,-,-,-,-,-63
CC(C)c1ccc(CN(C)CC(O)c2ccccc2)cc1 (stereo not drawn),0,2.6µM,0,9.3µM,0,0
O=C1N(Cc2cccnc2)C[C@@H]2C[C@@H](c3ccc(C(F)(F)F)cc3)N3CCC[C@@]123,0,?,0,?,0,0
CC(C)N(c1cc(=O)nc2ccccn12)C(C)C,-,-,-,-,-,0
CCCCOc1ccc(-c2nnc(-c3cc[n+](C)cc3)o2)cc1,0,0.41µM,0,0,0,0
CC(C)NC(=O)CN1CCN(C(=O)c2ccc3oc(CCCc4ccccc4)nc3c2)CC1,?,0,-,0,0,0
C/C(=N\NC(=O)c1ccc(C)cc1C)c1ccc2c(c1)OCO2,0,10.4µM,0,3.7µM,0,0
Cc1ccc(OCCNC(=O)C(C)SCC(=O)Nc2ccc(F)cc2)cc1 (stereo not drawn),-,-,0,-,0,0
CC(NC(=O)Cn1ncc(Cl)c(Cl)c1=O)C12CC3CC(CC(C3)C1)C2 (stereo not drawn),40µM,0,10µM,0,0,-
CCCCCCCCN1C(=O)[C@H](CC(=O)N2CCSCC2)C[C@@]2(C(=O)OC)CCCCC=C12,-,-,-,-,-,0
CCOC(=O)c1[nH]c(C)c(C(=O)NC2CCCC2)c1C,0,-,0,0,0,0
O=C(Cn1cc(S(=O)(=O)N2CCN(c3ccccc3F)CC2)c2ccccc2c1=O)NCCCN1CCCCCC1,0,?,22µM,0,0,0
O=Cc1c(-c2ccc(Cl)cc2)oc2ccc(O)cc12,-,-,0,-,-,0
CCOc1ccc(N(C)S(=O)(=O)c2ccc(C)c(C(=O)NCCc3ccc(OC)cc3)c2)cc1,0,?,?,?,0,0
SMILES,Sm TGR inh,Pf growth 48h,HCV inhibitor,Pf growth 96h,SARS PLpro yeast,HCMV antiviral
CCCNC(=O)CS(=O)(=O)Cc1nc(-c2ccccc2C)oc1C,50µM,0,?,?,0,0
CCCCN(C)C(=O)c1ccc(Nc2nc(C(N)Cc3ccc(C(F)(F)F)cc3)cs2)nc1 (stereo not drawn),-,-,-,-,-,-76
Cc1cccc(NC(=O)COc2coc(CN3CCN(c4ccccc4)CC3)cc2=O)c1C,0,9.3µM,?,?,0,-61
Cc1cc(Nc2c(C)cccc2C)n2nc(C)nc2n1,0,-,0,?,0,0
O=C(Cc1ccccc1[N+](=O)[O-])c1ccc2c(c1)OCO2,-,-,0,-,-,0
CCOC(=O)N1CCN(C(=O)c2[nH]c(C(F)(F)F)nc2-c2ccccc2)CC1,-,-,-,-,-,0
